The text below walks through data of PubChem BioAssay (Tox21).

Test [1] in a line: Nuclear factor erythroid 2-related factor 2/antioxidant responsive element (Nrf2/ARE) small molecule agonists: qHTS cell viability counter screen in human keratinocytes (AID 1919968; active = well fitted curve in the direction sought with a large enough effect in the repeat runs; an effect the other way counts as inactive or inconclusive; also: nearly all actives have a fitted effect of over 55% in size). In a few lines:
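CellTiter-Fluor fluorescence, read 1 h after reagent, gave viability in the same wells as the ARE-luciferase assay. KeratinoSens cells (1,500/well) had 23 h compound exposure at 37 C/5% CO2 following 5 h plating.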

The nature of test [2]: Nuclear factor erythroid 2-related factor 2/antioxidant responsive element (Nrf2/ARE) small molecule agonists: luciferase reporter gene qHTS assay in human keratinocytes (AID 1919969). Also: nearly all actives have a fitted effect of over 35% in size. Also: potency is read from the fitted curve at half-maximal effect. For orientation: Reporter assays use an easily measured gene product as a stand-in for the process of interest.
The target of test [3] is Gonadotropin-releasing hormone receptor (Homo sapiens) (UniProt P30968). Briefly: Human gonadotropin-releasing hormone receptor (GnRHR) small molecule agonists, calcium flux assay in GnRHR-HEK293 cells (AID 1920063). Also: nearly all actives have a fitted effect of over 35% in size. In a few lines: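 Agonist mode: compounds at 15 concentrations, in triplicate, went onto calcium dye-loaded GnRHR-HEK293 cells. Intracellular calcium was then followed as 480/540 nm fluorescence at 1 s intervals over 3 min.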
Background: Calcium assays in cells follow changes in intracellular calcium, usually with a dye or a luminescent sensor.

Test [4] has as its target KiSS-1 receptor (Homo sapiens) (UniProt Q969F8). Nature of the test: Human kisspeptin (KISS1R) small molecule agonists, calcium flux assay in KISS1R-HEK293 cells (AID 1920064; active = well fitted curve in the direction sought with a large enough effect in the repeat runs; an effect the other way counts as inactive or inconclusive). The method in brief:
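Agonist mode: intracellular calcium rise tracked at 1 s intervals over 3 min (480/540 nm) immediately after compound addition to dye-loaded KISS1R-HEK293 stable cells. Each compound tested at 15 concentrations in triplicate.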

A short description of test [5]: G protein-coupled receptor (GPCR) small molecule agonists, calcium flux assay: HEK293 wild type cell line counter screen (AID 1920065). The method in brief: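 Calcium flux counter screen: compound added in agonist mode at 15 concentrations in triplicate to dye-loaded parental HEK293 cells. Fluorescence (480/540) read kinetically for 3 min; ATP served as positive control.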

Test [6] is described as follows: p53 small molecule agonists, cell-based qHTS assay with human liver microsomes (AID 1963577). In a few lines: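 p53RE-bla cells, 4,000/well, compound added after 5 h, with human liver microsomes 0.5 mg/mL and NADPH 0.5 mg/mL final; 16 h at 37 C, then LiveBLAzer 2 h RT, fluorescence.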
In general terms: In qHTS, concentration-response curves come from the screen itself.

Test [7] in a line: p53 small molecule agonists, cell-based qHTS assay with rat liver microsomes (AID 1963578). In a few lines: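 p53RE-bla cells, 4,000/well, pre-incubated 5 h, then given compounds plus rat liver microsomes (0.5 mg/mL final) and NADPH (0.5 mg/mL final). Incubation 16 h at 37 C; beta-lactamase reporter read by LiveBLAzer fluorescence after 2 h at room temperature.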
The nature of test [8]: p53 small molecule agonists, cell-based qHTS assay with human liver microsomes: qHTS cell viability counter screen (AID 1963579). Also: nearly all actives have a fitted effect of over 45% in size. In a few lines: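 p53RE-bla cells, 4,000/well, dosed 5 hours after plating, with human liver microsomes (0.5 mg/mL final) plus NADPH (0.5 mg/mL final), 16 hours at 37 C. Viability read as CellTiter-Glo luminescence after 30 min at room temperature.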

The nature of test [9]: p53 small molecule agonists, cell-based qHTS assay with rat liver microsomes: qHTS cell viability counter screen (AID 1963580). Also: nearly all actives have a fitted effect of over 45% in size. In a few lines: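 Rat liver microsome (0.5 mg/mL final) and NADPH (0.5 mg/mL final) co-incubation with compounds for 16 h at 37 C on HCT-116 p53RE-bla cells; cytotoxicity taken from intracellular ATP luminescence.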
A short description of test [10]: p53 small molecule agonists, cell-based qHTS assay: qHTS cell viability counter screen (AID 1963581). Also: nearly all actives have a fitted effect of over 45% in size. In a few lines:
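Counter screen read by CellTiter-Glo luminescence (ATP content, 30 min at room temperature), run in the same wells as the beta-lactamase reporter read. HCT-116 p53RE-bla cells saw compounds for 16 h at 37 C.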

Test [11] can be described thus: p53 small molecule agonists, cell-based qHTS assay (AID 1963582; active = well fitted activation curve with a large enough effect in the signal ratio in the repeat runs, not every such curve was filed as active; the % refers to the signal ratio). In a few lines:
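Read-out is beta-lactamase FRET fluorescence after 2 h at room temperature with LiveBLAzer B/G substrate. p53 response element-bla cells were treated 16 h at 37 C with compounds in DMSO, added 5 h after seeding.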

Test [12] deals with 5-hydroxytryptamine receptor 2A (Homo sapiens) (UniProt P28223). Briefly: 5-hydroxytryptamine receptor 2A (HTR2A) small molecule antagonists, cell-based qHTS assay (AID 1963586). Also: nearly all actives have a fitted effect of over 45% in size. The method in brief:
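CHO cells stably expressing human HTR2A were plated for 18 h at 37 C, then loaded with calcium dye for 1 h. Compounds were preincubated 5 min at room temperature before DOI (4 nM solution) was added. Kinetic fluorescence was read for 3 min.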

For test [13] the target is unchanged. Briefly: 5-hydroxytryptamine receptor 2A (HTR2A) small molecule agonists, cell-based qHTS assay (AID 1963587). Also: nearly all actives have a fitted effect of over 30% in size. In a few lines: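 Kinetic calcium-flux fluorescence (2 min, 1 sec intervals) after compound addition in agonist mode. HTR2A-CHO cells were cultured 18 h, then dye-loaded 1 h at 37 C.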
The target in test [14] is Muscarinic acetylcholine receptor M1 (Homo sapiens) (UniProt P11229). Nature of the test: Cholinergic receptor muscarinic 1 (CHRM1) small molecule antagonists, cell-based qHTS assay (AID 1963588). Also: nearly all actives have a fitted effect of over 40% in size. In a few lines:
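Compounds were tested at 15 concentrations in three independent runs. Dye-loaded CHRM1-CHO cells were exposed 5 min at room temperature before stimulation by acetylcholine added at 50nM. Intracellular calcium was read kinetically on FDSS for 3 min.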

For test [15] the target is unchanged. Briefly: Cholinergic receptor muscarinic 1 (CHRM1) small molecule agonists, cell-based qHTS assay (AID 1963589). Also: nearly all actives have a fitted effect of over 35% in size. In a few lines: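 Agonist-mode calcium-flux screen: compounds at 15 concentrations, three independent runs, were pin-transferred onto dye-loaded human CHRM1-CHO cells. Fluorescence was then recorded kinetically every second over minutes.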
The nature of test [16]: cAMP Responsive Elements (CRE) small molecule agonists, cell-based qHTS assay (AID 1963590). In a few lines:
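Agonist mode: compound added to CRE-bla HEK 293T cells (2,000/well, 18 h after plating) for 3 h at 37 C/5% CO2. Reporter activity detected via FRET beta-lactamase substrate, 2 h room-temperature loading.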

Test [17] is described as follows: cAMP Responsive Elements (CRE) small molecule antagonists, cell-based qHTS assay (AID 1963591; active = well fitted inhibition curve with a large enough effect in the signal ratio in the repeat runs, not every such curve was filed as active; the % refers to the signal ratio). The method in brief:
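Antagonist mode: compounds are added alongside the adenylyl cyclase activator NKH477 (0.25 uM final) to CRE-bla HEK293T cells for 3 h. LiveBLAzer FRET substrate, 2 h at room temperature, reports bla expression.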

In test [18] the target is Beta-2 adrenergic receptor (Homo sapiens) (UniProt P07550). Briefly: Adrenergic beta2 receptor (ADRB2) small molecule antagonists, cell-based qHTS assay (AID 1963592). Also: series mostly up to about 92 µM; nearly all actives have a fitted effect of over 50% in size. In a few lines:
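Assay format: CHO-ADRB2 cells, 18-20hr seeding at 37C/5% CO2, then compound plus 1nM isoproterenol agonist mix for 0.5hr RT. Homogeneous time-resolved fluorescence cAMP detection after 1hr, expressed as 665/615 nm ratio.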

The target in test [19] is D(2) dopamine receptor (Homo sapiens) (UniProt P14416). Nature of the test: Dopamine D2 receptor (DRD2) small molecule agonists, cell-based qHTS assay (AID 1963594). Also: nearly all actives have a fitted effect of over 35% in size. The method in brief: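 cAMP accumulation in DRD2-HEK293 cells measured by HTRF after 1 h detection; compounds added 10 min before NKH477 (200nM […]) forskolin-analogue stimulation, 30 min at room temperature, with Ro20-1724 present at 0.1 mM final.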

Test [20] has the same target. Briefly: Dopamine D2 receptor (DRD2) small molecule antagonists, cell-based qHTS assay (AID 1963595; active = well fitted inhibition curve with a large enough effect in the signal ratio in the repeat runs, with a control signal flat; the % refers to the signal ratio). In a few lines: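 Stable D2 receptor HEK293 line, 24 h after seeding. Compound preincubated 10 min, then quinpirole (12 nM) with forskolin analogue NKH477 (200 nM), 30 min, room temperature. Detection by time-resolved FRET of cAMP.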

Results filed as inconclusive are left out. Activity calls are given as the source filed them. Unless noted, calls follow the shape of the full dose curve.

Sequence of D(2) dopamine receptor (Homo sapiens) (P14416 whole entry, looked up): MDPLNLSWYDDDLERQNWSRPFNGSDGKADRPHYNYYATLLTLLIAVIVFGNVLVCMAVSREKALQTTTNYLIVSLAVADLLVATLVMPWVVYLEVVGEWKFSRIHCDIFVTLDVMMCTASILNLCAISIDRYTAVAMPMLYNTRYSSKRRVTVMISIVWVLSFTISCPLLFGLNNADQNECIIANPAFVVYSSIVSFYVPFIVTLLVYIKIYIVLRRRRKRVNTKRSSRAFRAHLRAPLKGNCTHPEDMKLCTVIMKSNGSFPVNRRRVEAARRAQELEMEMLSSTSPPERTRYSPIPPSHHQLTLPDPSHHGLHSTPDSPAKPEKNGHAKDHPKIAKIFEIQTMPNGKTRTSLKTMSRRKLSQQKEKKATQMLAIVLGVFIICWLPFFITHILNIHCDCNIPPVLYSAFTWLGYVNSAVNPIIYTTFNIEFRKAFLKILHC
Sequence of Beta-2 adrenergic receptor (Homo sapiens) (P07550 whole entry, looked up): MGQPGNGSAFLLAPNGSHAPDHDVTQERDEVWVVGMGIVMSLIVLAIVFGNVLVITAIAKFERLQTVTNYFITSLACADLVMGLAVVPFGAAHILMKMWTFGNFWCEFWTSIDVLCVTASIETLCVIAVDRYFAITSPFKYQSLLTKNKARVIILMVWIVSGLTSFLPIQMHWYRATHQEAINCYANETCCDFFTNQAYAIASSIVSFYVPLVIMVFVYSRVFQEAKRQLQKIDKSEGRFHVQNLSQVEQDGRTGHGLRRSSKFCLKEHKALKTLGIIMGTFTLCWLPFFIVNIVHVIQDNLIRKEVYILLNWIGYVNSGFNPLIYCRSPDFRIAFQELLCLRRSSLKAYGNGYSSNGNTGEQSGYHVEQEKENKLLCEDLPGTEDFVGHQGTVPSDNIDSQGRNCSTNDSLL
Sequence of KiSS-1 receptor (Homo sapiens) (Q969F8 whole entry, looked up): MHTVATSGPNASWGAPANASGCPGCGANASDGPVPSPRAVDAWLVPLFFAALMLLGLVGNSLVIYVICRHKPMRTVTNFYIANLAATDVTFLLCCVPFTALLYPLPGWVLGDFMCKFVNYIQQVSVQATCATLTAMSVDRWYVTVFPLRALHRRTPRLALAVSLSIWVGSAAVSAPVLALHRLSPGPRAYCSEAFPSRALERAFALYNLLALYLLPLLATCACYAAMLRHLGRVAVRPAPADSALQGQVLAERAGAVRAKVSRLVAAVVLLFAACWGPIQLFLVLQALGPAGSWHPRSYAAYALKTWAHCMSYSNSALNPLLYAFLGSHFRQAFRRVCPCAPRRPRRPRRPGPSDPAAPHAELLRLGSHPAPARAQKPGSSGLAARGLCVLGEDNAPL
Sequence of Muscarinic acetylcholine receptor M1 (Homo sapiens) (P11229 whole entry, looked up): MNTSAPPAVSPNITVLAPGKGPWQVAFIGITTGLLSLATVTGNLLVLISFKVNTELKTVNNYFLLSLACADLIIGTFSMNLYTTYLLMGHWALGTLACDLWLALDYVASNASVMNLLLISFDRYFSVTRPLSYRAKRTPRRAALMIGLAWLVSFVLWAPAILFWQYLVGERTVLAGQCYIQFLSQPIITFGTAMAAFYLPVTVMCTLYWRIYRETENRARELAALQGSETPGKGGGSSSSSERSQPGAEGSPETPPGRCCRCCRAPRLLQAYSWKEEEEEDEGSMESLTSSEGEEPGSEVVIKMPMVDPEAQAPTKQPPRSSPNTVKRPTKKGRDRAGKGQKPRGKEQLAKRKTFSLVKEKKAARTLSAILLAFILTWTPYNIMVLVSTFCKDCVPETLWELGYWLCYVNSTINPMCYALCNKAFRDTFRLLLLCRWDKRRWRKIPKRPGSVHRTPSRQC
Sequence of 5-hydroxytryptamine receptor 2A (Homo sapiens) (P28223 whole entry, looked up): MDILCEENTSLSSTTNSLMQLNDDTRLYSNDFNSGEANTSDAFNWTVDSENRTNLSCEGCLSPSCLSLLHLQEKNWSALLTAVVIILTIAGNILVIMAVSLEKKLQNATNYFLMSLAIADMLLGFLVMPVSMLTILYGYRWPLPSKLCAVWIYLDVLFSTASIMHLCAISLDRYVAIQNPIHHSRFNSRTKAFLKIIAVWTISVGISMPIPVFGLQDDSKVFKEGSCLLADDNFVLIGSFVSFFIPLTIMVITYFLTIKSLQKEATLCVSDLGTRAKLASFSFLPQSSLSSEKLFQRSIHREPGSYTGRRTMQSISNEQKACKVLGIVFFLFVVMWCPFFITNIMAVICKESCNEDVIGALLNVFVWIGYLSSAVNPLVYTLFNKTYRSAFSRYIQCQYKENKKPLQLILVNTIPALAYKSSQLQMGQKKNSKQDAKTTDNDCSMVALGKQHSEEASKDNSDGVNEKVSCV
Sequence of Gonadotropin-releasing hormone receptor (Homo sapiens) (P30968 whole entry, looked up): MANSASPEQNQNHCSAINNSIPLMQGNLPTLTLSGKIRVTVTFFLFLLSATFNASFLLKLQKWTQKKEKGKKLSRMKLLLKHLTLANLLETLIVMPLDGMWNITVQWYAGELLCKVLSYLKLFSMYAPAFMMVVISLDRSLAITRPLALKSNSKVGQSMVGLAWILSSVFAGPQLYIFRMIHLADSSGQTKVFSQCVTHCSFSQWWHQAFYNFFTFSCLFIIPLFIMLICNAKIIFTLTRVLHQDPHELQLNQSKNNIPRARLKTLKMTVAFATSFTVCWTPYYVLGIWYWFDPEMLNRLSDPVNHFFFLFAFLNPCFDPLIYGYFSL

Consider `CCO[Si](CCCN=C=O)(OCC)OCC`, for which the Potency result in test [1], in [2], in test [3], in test [4], in test [5] and in [6] was “inactive” in each case. For the same compound, the Potency result in test [7], in test [8], in test [9], in test [10], in test [11] and in test [12] was “inactive” each time. Moreover, the Potency result in [13], in test [14], in test [15], in test [16], in [17] and in [18] was “inactive” each time. Further, the Potency entry in test [19] and in [20] was “inactive” in each case.

For `CC1OC1C1CCC2(C)OC2C1` (stereo not given), the Potency result in test [1], in test [2], in [3], in test [4], in test [5] and in test [6] was “inactive” each time. The Potency result in test [7], in test [8], in test [9], in [10], in [11] and in test [12] was “inactive” in each case. Besides, the Potency result in test [13], in test [14], in [15], in test [16], in test [17] and in test [18] was “inactive” throughout. In addition, the Potency entry in [19] and in [20] was “inactive” throughout.

As for `COc1ccccc1/C=C/C=O`, the Potency result in [1], in test [3], in [4], in test [5], in test [6] and in [7] was “inactive” in each case. For the same compound, the Potency result in [8], in test [9], in test [10], in test [11], in test [12] and in [13] was “inactive” in each case. Further, the Potency result in [14], in test [15], in [16], in [17], in test [18] and in [19] was “inactive” each time. The Potency entry in test [20] is “inactive”. For the same compound, the Potency in test [2] is 54.5 µM (active).

In the case of `IC(I)I`, the Potency entry in test [1], in test [2], in test [3], in [4], in test [5] and in test [6] was “inactive” throughout. Besides, the Potency result in test [7], in [8], in test [9], in test [10], in [11] and in test [12] was “inactive” in each case. In addition, the Potency entry in test [13], in test [14], in test [15], in test [16], in [17] and in test [18] was “inactive” each time. The Potency result in [19] and in [20] was “inactive” in each case.

As for `C[C@@H]1O[C@@H](OC[C@H]2O[C@@H](Oc3c(-c4ccc(O)c(O)c4)oc4cc(O)cc(O)c4c3=O)[C@H](O)[C@@H](O)[C@@H]2O)[C@H](O)[C@H](O)[C@H]1O`, the Potency entry in test [1], in test [2], in test [3], in [4], in [5] and in test [6] was “inactive” each time. The Potency result in test [7], in [8], in test [9], in test [10], in test [11] and in test [12] was “inactive” each time. The Potency entry in test [13], in [14], in [15], in test [16], in test [17] and in test [18] was “inactive” in each case. Besides, the Potency result in test [19] and in test [20] was “inactive” each time.

On to `C1CCCCC1`, for which the Potency result in test [1], in test [2], in test [3], in test [4], in test [5] and in test [6] was “inactive” in each case. Besides, the Potency result in test [7], in test [8], in test [9], in test [10], in test [11] and in test [12] was “inactive” in each case. Besides, the Potency result in [13], in [14], in test [15], in test [16], in test [17] and in test [18] was “inactive” each time. Moreover, the Potency entry in [19] and in [20] was “inactive” each time.
